Reference: PubChem BioAssay (NCATS)
Inconclusive results are not listed. Activity calls are given as the source filed them. Calls come from the whole dose curve; as a rule, active = well fitted inhibition curve with a large enough effect; inconclusive = small, poorly fitted or top-dose-only effect, or effect the other way; inactive = flat fitted curve, though single readings scatter.

Assay: qHTS for Inhibitors of Plasmodium falciparum (GB4) proliferation (AID 504315); note: nearly all actives have a fitted effect of over 50% in size;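 for activity change, negative = inhibition: 0% = DMSO vehicle and -100% = 0.29 µM artemisinin control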
Conditions: P. falciparum GB4 in erythrocytes, SYBR Green DNA, 72 h; series mostly up to 6.7 µM; activity change, negative = inhibition: at the top concentration
How it was run: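 Parasite growth measured as SYBR Green DNA fluorescence (ex 485, em 535 nm) after overnight lysis following 72 h culture at 37 °C, 0.3% parasitemia, 2.5% hematocrit. Values normalized against DMSO and 0.29 uM artemisinin controls, with plate-stack correction.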
Potency is the fitted concentration of half-maximal effect.

Row | SMILES | activity change, negative = inhibition | Potency
1 | C=C(C(=O)C(C)(C)O)C(O)c1ccc([N+](=O)[O-])cc1 (stereo unspecified) | -2.93% (inactive) | 
2 | COc1cc(CO[C@H]2C=C[C@@H](c3ccccc3)O[C@H]2CO)cc(OC)c1 | -2.99% (inactive) | 
3 | COc1cc([C@@H](NC(=O)C(F)(F)F)C2CCCCC=C2c2ccccc2)cc(OC)c1OC (stereo partly specified) | -2.73% (inactive) | 
4 | CCOC(=O)CCN1C(=O)[C@@H]2[C@H]3[C@H](O)[C@H](O)CC(=NOCc4ccccc4)[C@@H]3CC[C@H]2C1=O | -4.29% (inactive) | 
5 | C[C@H]1C=CCC(=O)NCc2cccc(c2)CNC(=O)N[C@@H]1c1ccccc1 | -7.76% (inactive) | 
6 | COc1cc2c(cc1OC)[C@@]1(c3ccccc3)CCCC[C@H]1[C@@H]2NC(=O)C(F)(F)F | -2.9% (inactive) | 
7 | COc1cc2c(c(OC)c1OC)[C@@]1(c3ccccc3)CCCC[C@H]1[C@@H]2NC(=O)C(F)(F)F | -5.78% (inactive) | 
8 | CC1=CC[C@@H](C)O[C@@]2(C1)C(=O)N(Cc1ccc(F)cc1)c1ccccc12 | -13.6% (inactive) | 
9 | CC(=O)O[C@@H]1C(CO[Si](C)(C)C(C)(C)C)=C(Br)C(=O)[C@@H]2O[C@]12C | -6.24% (inactive) | 
10 | CC12C=C(C=Cc3ccc(F)cc3)C(C)(C1)C(c1ccc(F)cc1)CC2=O (stereo unspecified) | -9.46% (inactive) | 
11 | COC(=O)CCC(=O)OC1(C)C(=O)C=C2C=C(C3CC3)OC=C2C1=O (stereo unspecified) | -9.01% (inactive) | 
12 | COc1ccc([C@]23Cc4ccccc4[C@H](O2)c2c(cc(-c4ccccc4)oc2=O)O3)cc1 | -7.04% (inactive) | 
13 | COCC=CC1=CC2=CC(=O)C(C)(OC(=O)c3cnc4ccccc4n3)C(=O)C2=CN1CCc1c[nH]c2ccccc12 (stereo unspecified) | 0.496% (inactive) | 
14 | C#CCCCON=C1C[C@@H](O)[C@H](O)[C@H]2[C@@H]3C(=O)N(Cc4ccc5c(c4)OCO5)C(=O)[C@@H]3CC[C@@H]12 | 6.74% (inactive) | 
15 | CC1(OC(=O)c2ccc(Cl)nc2)C(=O)C=C2C=C(c3ccsc3)OC=C2C1=O (stereo unspecified) | 4.67% (inactive) | 
16 | COC(=O)CC=C[C@@H](C)[C@@H](C=NOC[C@H]1O[C@H](c2ccccc2)C=C[C@H]1Oc1ccc(OC)cc1)N[S+](=O)([O-])c1ccc(C)cc1 | -11.4% (inactive) | 
17 | CCc1cc2c(nc1CC)CCN(CCC(C)=NO[C@@H]1O[C@H](COC(C)=O)[C@@H](OC(C)=O)[C@H](OC(C)=O)[C@@H]1OC(C)=O)C2 | -4.6% (inactive) | 
18 | CC(=O)OC[C@H]1O[C@H](CCON=C(C)CCN2CCCCc3nc(C)c(C)cc32)C=C[C@H]1OC(C)=O | -0.507% (inactive) | 

Row | SMILES | activity change, negative = inhibition | Potency
19 | COc1ccc([C@]23Cc4cc(OC)c(OC)cc4[C@H](O2)c2c(cc(C)oc2=O)O3)cc1 | -7.48% (inactive) | 
20 | CC=Cc1cc2ccccc2c2c(C(=O)OC)c(C(=O)OC)c(C(=O)OC(C)(C)C)n12 | -9.91% (inactive) | 
21 | O=C(NC(CC1=CCCCC1)c1ccc2ccccc2c1)C(F)(F)F (stereo unspecified) | 2.07% (inactive) | 
22 | COCCN1C(=S)NC(c2cccc(F)c2)C(C(=O)OC)=C1C (stereo unspecified) | -10.4% (inactive) | 
23 | C[C@H]1C=CCC(=O)N[C@@H](c2ccc3ccccc3c2)[C@@H](C)C=CCC(=O)N[C@@H]1c1ccc2ccccc2c1 | -4.92% (inactive) | 
24 | C[C@]12C[C@@](C)(C=C1C=Cc1ccc(C(F)(F)F)cc1)C(=O)C[C@H]2c1ccc(C(F)(F)F)cc1 |  | 1510 nM (active)
25 | CC12C=C(C=Cc3ccccc3)C(C)(C1)C(c1ccccc1)CC2=O (stereo unspecified) | -10.2% (inactive) | 
26 | COc1ccc2c(c1)O[C@@H](c1cccc(C(F)(F)F)c1)[C@H](OC(=O)Nc1cc(OC)c(OC)c(OC)c1)C2=O | -7.72% (inactive) | 
27 | C[C@H]1Cc2c(COc3ccccc3)nc3c(c2CO1)CN(S(=O)(=O)c1ccc2c(c1)OCCN2C)CC3 |  | inactive
28 | COc1cccc(-c2coc3ccc(Br)cc3c2=O)c1 | -6.63% (inactive) | 
29 | C[C@@H]1C=CCC(=O)N2[C@H](CC(=O)N[C@@H]1c1ccccc1)C[C@@H](C)[C@@H]2c1ccccc1 | 0.0875% (inactive) | 
30 | CC12C=C(C=CCCc3ccco3)C(C)(C1)[C@H](CCc1ccco1)CC2=O (stereo partly specified) | -8.11% (inactive) | 
31 | O=C1[C@@H]2[C@H]3[C@H](O)[C@H](O)CC(=NOC[C@@H](O)COCc4ccco4)[C@@H]3CC[C@H]2C(=O)N1Cc1ccccc1 | -2.86% (inactive) | 
32 | Oc1ccc2c(c1-c1c(O)c(Br)cc3c1CCCC3)CCCC2 | -16.1% (inactive) | 
33 | COC(=O)[C@@H]1CC23C(=NC(c4ccc([N+](=O)[O-])cc4)=C(C(F)(F)F)[C@@H]2N(C)c2ccccc23)N1C(C)=O (stereo partly specified) | 6.86% (inactive) | 
34 | COC(=O)[C@]1(C=C2c3ccccc3C[C@H](OC)[C@@H]2C)[C@@H]2CC=C[C@@H]21 | -7.4% (inactive) | 
35 | COc1cccc([C@@H](NC(=O)C(F)(F)F)[C@@H]2CCCC=C2c2ccccc2)c1 | -8.34% (inactive) | 
36 | COc1ccc([C@]23Cc4c(ccc5ccccc45)[C@H](O2)C2=C(CCCC2=O)O3)cc1 | -9.43% (inactive) | 
